Experimental data as given in PubChem BioAssay AID1053197 (The Scripps Research Institute Molecular Screening Center, 2014).
About 2,600 (0.7%) of roughly 370,000 compounds were called active.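 How the source made its calls: active means inhibition above a cutoff: mean of compounds within the control limits plus 3 SD of those (cut at about 17% in these data); inactive means the rest.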 Shown is part of a subset that was picked to be rich in actives.

biological target: Sialate O-acetylesterase (Homo sapiens) (UniProt Q9HAT2); assay: human SIAE inhibitors, primary screen, biochemical, fluorescence polarization, FP-Rh probe, 1536-well HTS (AID 1053197); details: SIAE FP-Rh probe binding, at 9.66 µM, hits give high values;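 further: 0% = plate median of compound wells and 100% = probe without SIAE protein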
Sequence (Q9HAT2 whole entry, looked up): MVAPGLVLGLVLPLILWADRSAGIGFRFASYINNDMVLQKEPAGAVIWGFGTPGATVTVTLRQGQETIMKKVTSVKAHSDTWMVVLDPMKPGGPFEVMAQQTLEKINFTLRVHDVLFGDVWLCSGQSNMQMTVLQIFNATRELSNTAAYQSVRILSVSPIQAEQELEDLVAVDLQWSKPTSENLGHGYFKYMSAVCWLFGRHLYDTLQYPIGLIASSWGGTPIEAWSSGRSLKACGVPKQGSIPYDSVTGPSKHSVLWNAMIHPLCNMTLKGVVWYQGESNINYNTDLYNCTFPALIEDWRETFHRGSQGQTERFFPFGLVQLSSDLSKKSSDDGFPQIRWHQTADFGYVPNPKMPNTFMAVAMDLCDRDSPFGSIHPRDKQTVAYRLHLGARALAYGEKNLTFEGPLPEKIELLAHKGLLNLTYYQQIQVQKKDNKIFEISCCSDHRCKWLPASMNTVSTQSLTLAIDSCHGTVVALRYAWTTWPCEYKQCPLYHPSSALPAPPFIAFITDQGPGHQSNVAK

| Compound | inhibition |
| --- | --- |
| COCCCNC(=O)C[C@H]1C[C@@]2(C(=O)OC)C(=C[C@H](C(C)(C)C)O[C@@H]2C)N(Cc2ccc(Cl)cc2Cl)C1=O | -5.63% (inactive) |
| CCOC(=O)N1CCN(C(=O)CSc2ccc(Cl)cc2)CC1 | 19% (active) |
| O=C(COC(=O)c1c(Cl)cccc1Cl)Nc1cccc(S(=O)(=O)NC2=NCCCCC2)c1 | -8.81% (inactive) |
| Cc1cccc(N2C(=O)SC(N(CC(=O)O)c3cccc(C)c3)C2=O)c1 (stereo not drawn) | 1.65% (inactive) |
| C[C@H](C(=O)N(C)c1ccccc1)[C@@H](O)c1ccc2ccccc2c1 | 3.1% (inactive) |
| COc1ccc(-n2c(SCC(=O)NC3CCCC3)nnc2-c2ccncc2)cc1 | 6.27% (inactive) |
| C=CCN1C(=O)[C@@H](CC(=O)NCC2CCCCC2)[C@]2(C(=O)OC)CCCCC=C12 | 20.8% (active) |
| FC(F)(F)c1cccc(NC(=S)OC2CCC23CCC(c2ccccc2)CC3)c1 (stereo not drawn) | -8.64% (inactive) |
| COC(=O)[C@]12C[C@H](CC(=O)NCCc3ccccc3OC)C(=O)N(Cc3ccco3)C1=C[C@H](C(C)C)O[C@@H]2C1CC1 | 0.34% (inactive) |
| O=C(NC(=S)Nc1cccc(-c2ccc(CO)o2)c1)c1cccs1 | -33.9% (inactive) |
| CC(=O)O[C@@]1(C(C)=O)CCC2[C@H]3C=C(C)C4=CC(=O)CC[C@@]4(C)C3CC[C@]21C (stereo partly drawn) | 4.07% (inactive) |
| O=C(Nc1cccc(Cc2ccccc2)c1)Nc1ccc2nc([C@@H]3O[C@H](CO)[C@@H](O)[C@H](O)[C@H]3O)[nH]c2c1 | 21% (active) |
| CCN(/N=C/c1ccccc1)c1cc(=O)n(C)c(=O)[nH]1 | 10.2% (inactive) |
| O=C1CCCC(O)=C1N=Nc1ccc2ncsc2c1 | 4.95% (inactive) |
| CCSc1nc(O)c(C(c2cccc(OC)c2)c2c(O)nc(SCC)[nH]c2=O)c(=O)[nH]1 | -2.73% (inactive) |
| CCOC(=O)C(=O)C1C(=O)Nc2ccccc21 (stereo not drawn) | 20.6% (active) |
| COc1ccc(CN2C(=O)N3Cc4cc(OC)ccc4C3CS2(=O)=O)cc1 (stereo not drawn) | -3.42% (inactive) |
| C/C=C/c1ccc(OCC(=O)OCC(=O)Nc2c(C)nn(-c3ccccc3)c2C)c(OC)c1 | 18.3% (active) |
| NC(=O)Cn1cc(/C=N\NS(=O)(=O)c2ccccc2)c2ccccc21 | 10.5% (inactive) |
| COC(=O)c1cc(S(=O)(=O)N2CCN(C(=O)C3CCCO3)CC2)cn1C (stereo not drawn) | -4.53% (inactive) |
| CC(CCN1CCC(C(O)(c2ccccc2)c2ccccc2)CC1)Oc1ccc(Cl)cc1 (stereo not drawn) | -3.91% (inactive) |
| Cc1ccc2c(c1)C1CN(C)CCC1N2C(=S)Nc1ccc(OC(F)F)cc1 (stereo not drawn) | 19% (active) |

| Compound | inhibition |
| --- | --- |
| CCCCC(CC)CNC(=O)C(=O)C1C(=O)Nc2ccccc21 (stereo not drawn) | 4.38% (inactive) |
| O=C(CC[C@H]1O[C@@H](n2ccc(=O)[nH]c2=O)[C@H](O)[C@@H]1O)N[C@H](Cc1ccccc1)C(=O)NCc1ccco1 | 1.02% (inactive) |
| COC(=O)[C@]12C[C@H](CC(=O)NCc3ccccc3)C(=O)N(Cc3ccccc3)C1=C[C@H](COCc1ccccc1)O[C@@H]2C | -4.26% (inactive) |
| COc1ccc(N2CCN(c3ccc([N+](=O)[O-])nc3)CC2)cc1 | 27.9% (active) |
| O=C(c1c[nH]c2ccccc12)N1CCC(Oc2cccnc2)CC1 | 7.61% (inactive) |
| COc1cc(C(=O)Nn2c(CC(C)C)nc3ccccc3c2=O)cc(OC)c1OC | -1.34% (inactive) |
| CCOc1ccccc1Nc1ccc(C(=O)O)cc1[N+](=O)[O-] | 17.1% (active) |
| COC(=O)C1=C(C(=O)OC)C2(OC1c1ccc(Br)cc1)C(=O)c1ccccc1C2=O (stereo not drawn) | 14.3% (inactive) |
| c1ccc(CNCc2ccc(CNCc3ccccc3)cc2)cc1 | -0.12% (inactive) |
| CN(C)CC(=O)N[C@@H]1C[C@@H]2O[C@H](CO)CC[C@@H]2O[C@@H]1CCc1ccc(C#Cc2ccccc2)cc1 | 5.34% (inactive) |
| Oc1ccc(/C=N/N(Cc2ccccc2)c2ccccc2)cc1 | 19.4% (active) |
| Cc1nc(-c2ccc(Cl)cc2)sc1C1(C)CC(c2ccc(Br)cc2)=NO1 (stereo not drawn) | -4.52% (inactive) |
| CCN(CC)S(=O)(=O)c1cc(C(=O)Nc2cc(S(=O)(=O)N3CCOCC3)ccc2N2CCCC2)ccc1F | 1.03% (inactive) |
| Cc1ccc(C(=O)N(Cc2ccccn2)CC2CCCO2)cc1 (stereo not drawn) | -2.59% (inactive) |
| C=CS(=O)(=O)N(Cc1nnn(Cc2ccccc2)c1Br)[C@H](C(=O)OC)C(C)C | 2.36% (inactive) |
| COc1ccc(C2C(C(C)=O)=C(O)C(=O)N2CCc2c[nH]c3ccccc23)cc1 (stereo not drawn) | 18.4% (active) |
| O=C(c1ccccc1)c1ccc(-c2ccccc2C(=O)NC2CCCCN(Cc3ccc(Cl)cc3)C2=O)cc1 (stereo not drawn) | 1.39% (inactive) |
| O=C1C(=O)N(Cc2ccc(-c3ccsc3)cc2)c2ccc(OC(F)(F)F)cc21 | 4.4% (inactive) |
| O=C(NC1CCC1)c1ccc(C#Cc2cccc(F)c2)c[n+]1[O-] | -0.65% (inactive) |
| CCC(=O)Nc1ccc(C(=O)CSc2nnc(CNc3ccc(Cl)cc3)o2)cc1OC | -0.55% (inactive) |
| CCC1(C)COC(c2ccc(OC)c(OC)c2)OC1 (stereo not drawn) | -0.64% (inactive) |
